Bioassay records (PubChem)
The list is not random: actives were taken first. Their share in the collection is about 5.6%.
Six1-Eya2 inh – blocks human Six1 binding to Eya2. activity change, % (no concentration beside the values). AlphaScreen GST-Six1/His-Eya2 binding, biochemical; stronger effect = lower value. Q15475+O00167. 0.56% of 360,000 active; in the data active means activity change below about -65%; inconclusive means mostly about -30% to -63%
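AlphaScreen with GST-Six1 and His-Eya2 (5X mix: 250 nM and 500 nM), glutathione donor and nickel acceptor beads; buffer 50 mM Tris pH 8.0, 300 mM NaCl, 1 mM TCEP; 1 h at 37 C in the dark.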
CtBP-E1A blk – inhibitors of CtBP/E1A interaction; AlphaScreen GST-E1A/His-CtBP binding, 1536-well; stronger effect = lower value; activity change, % (no concentration beside the values); 0.49% of 340,000 active; AID 651724; in the data active means activity change below about -65%; inconclusive means mostly about -30% to -63%
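Steps: dispense buffer (Tris pH 8.0, NaCl 300 mM, TCEP 1 mM, BSA, Tween 20); add 5X protein mix (GST-E1A, His-CtBP, 125 nM each); pin 23 nL compound; 2 h at 37 °C, dark; add 5X beads (50 ug/mL); 1 h; read.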
PKM2 act – increases activity of human pyruvate kinase M2; P14618; purified PKM2, Kinase-Glo ATP luminescence, activation; response scale: 0% is enzyme alone, no compound; Potency, µM (top dose mostly 57.5 µM), hits mostly activators; 0.34% of 260,000 active; further: nearly all actives have a fitted effect of over 55% in size
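Kinase-Glo luminescence reports ATP generated from ADP (0.1 mM) and PEP (0.5 mM) by purified hPK-M2 after 1 h at room temperature, pH 7.2 imidazole buffer; intermediate enzyme activity allows detecting inhibitors and activators.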
VP16 counter – Gal4-VP16 reporter inhibition counter-screen. Drosophila S2 Gal4-VP16 UAS-luciferase, luminescence, 20 h. Potency, µM (top dose mostly 53.6 µM), actives largely listed as inhibitors. 3.5% of 310,000 active. AID 2546;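 further: Gal4-VP16 expression switched on by copper sulfate through the metallothionein promoter; nearly all actives have a fitted effect of over 50% in size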
RORg inh – inhibitors of mouse ROR gamma transcriptional activity | 5.4% of 310,000 active | AID 2551 | Drosophila S2 Gal4-RORgamma UAS-luciferase reporter, 20 h | Potency, µM (highest dose often 53.6 µM), most hits filed as inhibitors | P51450; further: nearly all actives have a fitted effect of over 60% in size
Target sequence (P51450 whole entry, looked up, the tested form may be a part): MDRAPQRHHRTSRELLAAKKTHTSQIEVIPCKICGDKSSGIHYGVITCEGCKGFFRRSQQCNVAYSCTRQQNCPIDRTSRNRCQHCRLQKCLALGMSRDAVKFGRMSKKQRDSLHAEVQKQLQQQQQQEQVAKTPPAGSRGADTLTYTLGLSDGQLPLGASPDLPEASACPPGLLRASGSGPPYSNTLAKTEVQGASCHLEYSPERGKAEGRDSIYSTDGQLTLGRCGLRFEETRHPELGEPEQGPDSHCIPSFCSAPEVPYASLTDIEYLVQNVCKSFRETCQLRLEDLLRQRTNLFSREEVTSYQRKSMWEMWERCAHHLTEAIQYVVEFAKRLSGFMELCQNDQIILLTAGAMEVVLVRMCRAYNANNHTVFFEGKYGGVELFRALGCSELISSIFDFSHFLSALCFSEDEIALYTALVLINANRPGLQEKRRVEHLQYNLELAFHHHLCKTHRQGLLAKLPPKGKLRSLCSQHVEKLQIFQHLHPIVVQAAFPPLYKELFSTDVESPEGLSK
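Stable Schneider cell line, Gal4 DNA-binding domain fused to ROR gamma, UAS-luciferase. Cmpd 1 hr RT → CuSO4 700 uM final → 20 hr RT → luciferase reagent 10 min → luminescence.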
Large screens that a line does not name were inactive. Unless noted, the call rests on the fitted dose curve; in most records, active means well fitted curve in the direction sought with a large enough effect; inconclusive means small, poorly fitted or top-dose-only effect, or another doubt; inactive means no such curve, though single readings can be large; an effect the other way counts as inactive or inconclusive.

CC(=O)c1c(NC(=O)c2ccccc2)[nH]c(-c2ccccc2)nc1=S	VP16 counter 8.9µM, RORg inh 3.2µM
COc1ccc(O)c(/C=N/NC(=O)c2c(C)nnn2-c2nonc2N)c1	VP16 counter inconclusive, RORg inh 11µM
CCn1c(C)nnc1SCC(=O)Nc1ccccc1OC	none
CCCCc1c(O)c2cccc3c2n(c1=O)CCC3	none (no result: PKM2 act, VP16 counter, RORg inh)
O=C(NC(=S)Nc1ccc(S(=O)(=O)NC2CCCCC2)cc1)c1cccs1	VP16 counter 0.45µM, RORg inh 1.1µM
COc1ccc(/C=N/NC(=O)c2c(Br)cnn2C)c2ccccc12	VP16 counter 2.8µM, RORg inh 20µM
Cc1nn(-c2ccc(Cl)cc2)c(Cl)c1/C=N/NC(=O)c1ccc(NS(=O)(=O)c2cccs2)cc1	none (no result: PKM2 act, VP16 counter, RORg inh)
CCC(C)(C)NC(=O)C(c1ccccn1)N(C(=O)c1csnn1)c1ccc(C)cc1 (stereo not drawn)	none
COc1cccc(/C=N/NC(=O)c2cc(-c3cccn3C)n[nH]2)c1O	Six1-Eya2 inh -90, CtBP-E1A blk -90, VP16 counter 2.8µM, RORg inh 1µM
O=C1N/C(=N\N=C\c2cccs2)SC1Cc1cccc(Cl)c1 (stereo not drawn)	VP16 counter 0.708µM, RORg inh 0.501µM
Cn1c(OCc2cccnc2)nc2c1c(=O)n(Cc1ccccc1)c(=O)n2C	VP16 counter 6.31µM, RORg inh 11.2µM
O=C(Nc1nccs1)c1cc(Cl)ccc1[N+](=O)[O-]	VP16 counter inconclusive, RORg inh 13µM
COc1ccc(C)cc1NC(=O)CSc1nnc2ccc(-c3ccncc3)nn12	none (no result: PKM2 act, VP16 counter, RORg inh)
O=C(NC1CCCCC1)C(c1ccc2ncccc2c1)N(Cc1ccccc1)C(=O)c1cccs1 (stereo not drawn)	none
Cc1cc(C)n(-c2ccc(C(=O)N3CCN(S(=O)(=O)c4ccc(Br)cc4Cl)CC3)cc2)n1	none (no result: PKM2 act, VP16 counter, RORg inh)
Cc1ccc(C)c(N2CCN(C(=O)CCCn3c(=S)[nH]c4cc5c(cc4c3=O)OCO5)CC2)c1	none (no result: VP16 counter)
Cc1ccc(Nc2nc(-c3c(C)nc4ccccn34)cs2)cc1	VP16 counter inconclusive, RORg inh 10µM
O=C(Nc1nnc(C2=COCCO2)o1)c1ccc(F)cc1	Six1-Eya2 inh inconclusive, CtBP-E1A blk inconclusive, VP16 counter 0.794µM, RORg inh 0.891µM
CCOC(=O)c1c(C)[nH]c(N=Nc2ccccc2C)c1C	Six1-Eya2 inh inconclusive, CtBP-E1A blk inconclusive, VP16 counter inconclusive, RORg inh 4µM
Cc1cccc(NC(=S)NCC23C=CC(O2)C2C(=O)N(c4ccc(Cl)cc4)C(=O)C23)c1 (stereo not drawn)	VP16 counter inconclusive
Cc1cc2cc(CNC(=S)Nc3ccc(OC(F)F)cc3)ccc2n1C	none
Cc1ccc(-n2nnnc2-c2cnn(-c3ccc(F)cc3)c2C(F)(F)F)cc1	VP16 counter 22µM, RORg inh inconclusive
CCN(CC)c1ccc(/C=N/Nc2nc3ccccc3[nH]2)cc1	VP16 counter 4µM, RORg inh 3.2µM (no result: CtBP-E1A blk)
O=C(O)C1CCc2sc3[nH]c(=S)n(-c4ccccc4)c(=O)c3c21 (stereo not drawn)	none
O=C(CSc1nnc(SCc2ccc(Cl)cc2)s1)N/N=C/c1ccccc1C(=O)O	none
N#Cc1c(Nc2ccccc2)s[nH]c1=O	VP16 counter 11µM, RORg inh inconclusive
O=C1CCc2cc(S(=O)(=O)N3CCCCC3)cc3c2N1CC3	none (no result: PKM2 act, VP16 counter, RORg inh)
CCC(C(=O)Nc1ccc2c(c1)OCCO2)n1c(=O)[nH]c2ccccc2c1=O (stereo not drawn)	none
NC(=O)c1cc2cc(Cc3ccccc3Cl)ccc2oc1=O	none
Cc1nnc(N/N=C/c2ccc(-c3ccc(Br)cc3)o2)n1N	VP16 counter 8.9µM, RORg inh 3.2µM
C=CCN(C(=O)c1csnn1)C(C(=O)NC1CCCC1)c1ccc(F)cc1 (stereo not drawn)	none (no result: PKM2 act)
Cc1c(Cl)cccc1NC(=S)NCC(C)C	VP16 counter inconclusive, RORg inh 6.3µM
CCn1nnc2sc3c(c2c1=O)CCC(C)C3 (stereo not drawn)	none
CC(C)c1cc(Cn2c3ccccc3c(=O)n2C(C)Cn2cc(CCc3ccccc3)nn2)on1 (stereo not drawn)	none (no result: PKM2 act, VP16 counter, RORg inh)
CCOC(=O)c1cnc(-n2nc(C)cc2C)nc1Nc1ccccc1OC	VP16 counter 2.2µM, RORg inh 1.3µM (no result: Six1-Eya2 inh, CtBP-E1A blk)
CN1C[C@@H]2[C@@H]3C(=O)N(C)C(=O)[C@@H]3[C@](C)(C1=O)N2C(=O)c1ccc(C(F)(F)F)cc1	none (no result: PKM2 act, VP16 counter, RORg inh)
Cc1cc(/C=N/NC(=O)C(O)(c2ccccc2)c2ccccc2)c(C)n1-c1ccccc1	VP16 counter inconclusive, RORg inh 11µM (no result: CtBP-E1A blk)
CCn1ccnc1CN(C)Cc1cn(-c2ccccc2)nc1-c1ccc(OC)cc1F	VP16 counter inconclusive, RORg inh 3.55µM
O=C(Cc1ccccc1)NNC(=O)c1ccccc1C(=O)O	RORg inh 3.2µM
NCC1CCC(N)C(O[C@@H]2C(O)[C@H](O[C@H]3OC(CO)C(O)C(N)C3O)[C@@H](N)C[C@H]2N)O1 (stereo partly drawn)	none (no result: Six1-Eya2 inh, CtBP-E1A blk, PKM2 act)
Cc1cc(Cl)ccc1OCC(=O)NNC(=O)c1cnccn1	VP16 counter inconclusive, RORg inh 7.08µM
Cc1ccc(-n2[nH]c(C)c(/C=N/c3ccccn3)c2=O)cc1	none
CC(NC(=O)CCn1c(=S)[nH]c2ccsc2c1=O)c1ccccc1 (stereo not drawn)	none
COc1cccc(-c2csc(NNC(=O)c3cccs3)n2)c1	VP16 counter 10µM, RORg inh 2.24µM (no result: CtBP-E1A blk)
Cn1c(-c2ccc(Br)o2)nc2ccccc21	none
CCCNC(=O)c1cc(C2CCCCN2S(=O)(=O)Cc2cccc(C(F)(F)F)c2)on1 (stereo not drawn)	none (no result: PKM2 act, VP16 counter, RORg inh)
Cc1cccnc1Nc1nc(-c2ccc(O)cc2O)cs1	VP16 counter inconclusive, RORg inh 6.3µM
CC(C)Oc1ccccc1/C=N/Nc1ccccc1[N+](=O)[O-]	Six1-Eya2 inh -72.1, CtBP-E1A blk -75.8
Cc1ccc(S(=O)(=O)N[C@@H](Cc2ccccc2)C(=O)N2CCC(C(=O)N[C@@H](CC(C)C)C(=O)O)CC2)cc1	none (no result: PKM2 act)
Cc1ccc(N=Cc2c(C)[nH]n(-c3nc4ccccc4[nH]3)c2=O)cc1	Six1-Eya2 inh inconclusive, VP16 counter 11.2µM, RORg inh 2.82µM
Cc1ccc(NC(=O)NC2CCCCCCC2)c(C)c1	none
CCOC(=O)c1cnc(-n2nc(C)cc2C)nc1Nc1ccc(OC)cc1	VP16 counter 2.5µM, RORg inh 1.6µM
COc1ccc(C(=O)C2CCCN(Cc3c[nH]c4ccccc34)C2)c(OC)c1 (stereo not drawn)	none
Cc1cc(C)n(-c2ccc(C(=O)Nc3ccc(S(=O)(=O)N(C)C)cc3)cc2)n1	RORg inh inconclusive
Cc1ccc(/C=N/NC(=O)c2cc(C)oc2C)cc1	VP16 counter inconclusive
Cc1cc(C(=O)Nc2nc3c(C)cccc3s2)c(C)o1	VP16 counter inconclusive, RORg inh inconclusive
Cc1ccc(NC(=S)NC(C)CCc2ccccc2)cc1C (stereo not drawn)	VP16 counter 6.31µM, RORg inh 3.98µM
COCCCn1c(=S)[nH]c2sc3c(c2c1=O)CCCS3	VP16 counter 2.8µM, RORg inh 1µM
COc1ccc(OC)c(NC(=O)c2ccc3c(=O)n(CCc4ccccc4)c(=S)[nH]c3c2)c1	VP16 counter 0.89µM, RORg inh 0.79µM
